# Bioassay records as filed in PubChem.
# aSyn 5UTR act – Activators via SNCA 5'UTR binding, MLPCN; alpha-synuclein 5'UTR reporter, activators screen; activity score, % (tested at 7.5 µM), hits read low; hit rate 7.1% among 300,000; in the data active = activity score below about -60%
# A number is an active result; i = inactive. A selection follows.
SMILES,aSyn 5UTR act
Cc1ccc(-c2nn3c(C)nnc3s2)cc1NC(=O)c1cccs1,-64
COc1ccc2cc(-c3cc(C(=O)O)c4ccccc4n3)ccc2c1,i
COCn1c(-c2ccc(OC)c(OC)c2)nc2ccccc21,-105.6
Cc1nc(-n2[nH]c3c(c2=O)CCCC3)[nH]c(=O)c1Cc1ccccc1,i
CCOc1ccc(-c2c(=O)n(OCc3nc4ccccc4[nH]3)c3ccccc3[n+]2[O-])cc1,-112
COc1cc(N=Nc2ccc3ccccc3c2)ccc1O,-144
COc1cc(OC)c(NC(=O)c2ccccc2F)cc1Cl,-122
Cc1cc(SCC(=O)c2cc3ccccc3o2)nc2ccccc12,-73
Cn1nccc1C(=O)Nc1sc2c(c1C#N)CCCC2,-100
Cc1ccc2c(c1)cc1c(=O)[nH]ncn12,-67.1
CN1CCN(c2ccc(NC(=O)c3ccc(-c4cccc([N+](=O)[O-])c4)o3)cc2)CC1,-208
COc1ccc(NC(=S)Nc2ccc(C)c(Cl)c2)cc1OC,-62
CCC(=O)c1ccc(-c2ccccc2)cc1,-89.3
COc1ccc(NC(=O)c2onc(C)c2Cl)cc1,-124
CCCCOc1ccc(NC(=O)C(=O)NCCCn2ccnc2)cc1,i
Cc1[nH]c2ccccc2c1N=Nc1cccc(C(=O)O)c1,-96
CCN1CCN(c2ccc(NC(=O)c3ccc(Br)o3)cc2)CC1,-91
Cc1ccc(N=Nc2c(O)ccc3n[nH]nc23)cc1,-196
O=C(Cc1cnn(-c2ccccc2)c1)c1ccc(O)c(O)c1O,-81
O=C(CN1CC(=O)Nc2ccccc21)Nc1ccc(F)c(F)c1,-94
NC(=O)c1ccccc1NC(=S)NC(=O)c1ccc(Br)o1,-124
CC(C)(C)C1CCC(OC(=O)CN2CCOCC2)CC1 (stereo not drawn),-108
O=C(NC1CCCCCCC1)NC1CCCCC1,-127
CCn1cnc2cc(NCc3ccc(Br)cc3)ccc21,-140
CCOc1ccc(C(=O)Cc2cc(OC)c(OC)cc2[N+](=O)[O-])cc1,-80
SMILES,aSyn 5UTR act
CC(=O)Nc1cccc(Oc2ccc(-c3noc(C)n3)cc2)c1,-193.6
CCC(=O)Nc1cccc(C(=O)OCC(=O)c2ccccc2Cl)c1,-171
Cc1oc(-c2ccc(-c3ccccc3)cc2)nc1CN(C)C1CCOC1 (stereo not drawn),-113
O=C(Nc1nc(COc2ccccc2)cs1)C12CC3CC(CC(C3)C1)C2,-147
CC1CCN(c2oc(-c3ccc(F)cc3)nc2C#N)CC1,-67
Cc1cccnc1Nc1nc(-c2ccc(O)cc2O)cs1,-187.9
COc1ccc(N=Cc2nc(-c3ccccc3)oc2OC(=O)c2ccccc2)cc1,-91.7
N/C(=N\OC(=O)c1cccnc1)c1ccc(Cl)cc1Cl,-152.7
O=c1sc2ccccc2n1CCOc1ccccc1,-133.2
c1ccc2[nH]c(NN=C3CCCCCC3)nc2c1,-114
O=C(CSc1ncc(-c2ccccc2)[nH]1)Nc1ccccc1F,-126
CN1C(=C2C(=O)OC(C)(C)OC2=O)Sc2ccccc21,-79
O=C(CCCN1CCOCC1)c1ccc2c(c1)OCCO2,-81
Cc1ccsc1/C=N/Nc1nc(=O)[nH]nc1C,-85
COc1ccc(OC)c(NC(=O)c2cc3sccc3n2C)c1,-93
O=C(Cc1csc(NC(=O)Nc2ccc(Cl)cc2)n1)NC1CCCC1,-91
COC(=O)CN1C(=O)S/C(=C/c2ccc(N3CCCCC3)o2)C1=O,-89
CN(c1ccc(O)cc1)c1nc(-c2cccs2)cs1,-237.6
COc1cccc(NC(=O)Nc2nc(SC)ns2)c1,-151.1
O=c1sc2ccccc2n1CCCOc1ccccc1,-137
O=C(NCCCN1CCOCC1)c1cc(-c2ccccc2)on1,-113.4
O=C(Nc1nc2c(s1)CN(Cc1ccccc1)CC2)c1c(F)cccc1F,-82
CCCC(=O)N1c2ccccc2C(=C2SC(C(=O)OC)=C(C(=O)OC)S2)C(=S)C1(C)C,-88
COc1ccc(/C=C/c2ccc3ccccc3[n+]2C)cc1OC,-123.9
N#CCCCCn1ccc(NC(=O)c2ccc(Cl)cc2O)n1,-80.9
SMILES,aSyn 5UTR act
CCc1ccc(-c2cc(C(=O)NCc3ccccn3)c3ccccc3n2)cc1,-227.0
COC(=O)C(=Cc1ccc(OCc2ccc([N+](=O)[O-])cc2)c(OC)c1)C(=O)OC,-259
Cc1ccc2cc3cc(C(=O)N4CC(C)CC(C)C4)oc3nc2c1 (stereo not drawn),-120
CC(C)n1cc(/C=N/Nc2ccc(C(=O)O)cc2)c2ccccc21,-79
N#C/C(=C\c1c[nH]c2ccccc12)C(=O)NCC1CCCO1 (stereo not drawn),-72.8
Cc1nc2cc(-c3cccs3)[nH]n2c(=O)c1C,-108
CCCn1cnc2cc(NCc3ccc(Br)cc3)ccc21,-93
O=C(/C=C/c1cccc(Cl)c1)Nc1ncccn1,-76
Cc1ccc(OCCSc2ncccn2)c(C)c1,-78
Nc1c(C(=O)NCc2ccccc2)sc2nc(N3CCOCC3)c3c(c12)CCCC3,i
